Bioassay records (PubChem)
The list is not random: actives were taken first. Their share in the collection is about 4.2%.
DAX1 StAR inh = DAX1 (NR0B1) inhibition, primary screen; 1.1% of 370,000 active; inhibition, % at 6.8 µM; HEK293T StAR-luciferase reporter, SF-1/DAX-1 repression relief;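 active means inhibition above the mean over all tested compounds plus 3 SD, cut at about 3.6% in these data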;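 further: 0% = DAX-1 cells with DMSO and 100% = cells lacking DAX-1 with DMSO; higher inhibition means more luminescence from relief of DAX-1 repression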
hgDAF-12 ag = activates the H. glycines DAF-12 receptor ligand-binding domain; HEK293 GAL4-hgDAF12 UAS-luciferase reporter, agonist luminescence; normalized to butyrate control; activation, % at 6.8 µM; 1.8% of 370,000 active; AID 687014;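 active means activation above a cutoff set at the mean of all screened compounds plus 3 SD, cut at about 10% in these data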;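 further: 0% = DMSO wells and 100% = sodium butyrate wells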
hcDAF12 agonist = activates DAF-12 receptor from parasite H. contortus | HEK293 hcDAF-12 lit1-tk-luc reporter, luminescence; 0% DMSO, 100% Δ7-dafachronic acid | activation, % at 6.8 µM | 1.4% of 370,000 active;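 active means activation above the mean of all tested compounds plus 3 SD, cut at about 5.5% in these data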;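 further: 100% = response to 3 µM Δ7-dafachronic acid high control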
ssDAF-12 act = activators of S. stercoralis DAF-12 nuclear receptor | HEK293 ssDAF-12/GRIP1 lit1-tk-luc reporter, luminescence; % of 3 µM dafachronic acid response | activation, % at 6.8 µM | 1% of 370,000 active | AID 652126;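 active means activation above the mean over all tested compounds plus 3 SD, cut at about 0.9% in these data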;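 further: 0% = DMSO-only wells and 100% = 3 µM delta7-dafachronic acid wells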
SMARCA2 activ = SMARCA2 function activation, primary screen. MG213 cells, MMTV-luciferase reporter, dexamethasone, overnight. activation, % at 9.1 µM. 1% of 370,000 active. AID 652017; in the data active means activation above about 7.8%;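 further: 0% = vehicle wells and 100% = reference activator wells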
* hit, by the source's call; / = no result shown.

SMILES	DAX1 StAR inh	hgDAF-12 ag	hcDAF12 agonist	ssDAF-12 act	SMARCA2 activ
CC(Cc1cccs1)NC(=O)Nc1ccc([N+](=O)[O-])cc1 (stereo not drawn)	0	13*	2	1	-2
CS(=O)(=O)N1Cc2cc(C(=O)NCC3CC3)nc(-c3cccc(-c4cccnc4)c3)c2[C@@H]1CCO	-3	6	-2	-1	-1
O=C(NCc1ccco1)C1CCCN(c2ncccn2)C1 (stereo not drawn)	0	3	-3	-1	0
COc1ccc(N=Cc2nc(-c3ccccc3)oc2OC(=O)c2ccccc2)cc1	3.7*	12*	5	1	4
COC(=O)c1cccc(NC(=O)COC(=O)CSc2nc(C)cc(C)n2)c1	0	2	-1	-1	0
Cc1cc(C)n(-c2nnc3c4ccccc4n(C)c3n2)n1	2	11*	2	-1	5
Cc1ccc(CNc2nc(NCc3ccccc3)nc3ccsc23)c(C)c1	-2	-2	-3	-2	-5
COc1cccc(NC(=O)Nc2ccc3c(c2)CCC3)c1	4.1*	12*	4	-1	6
CC(=O)N1CCCN(C(=O)CN2C(=O)CC(C)(C)S(=O)(=O)c3ccccc32)CC1	1	-4	-1	0	2
CCN(Cc1ccccc1)C(=O)CCCN1C(=O)COc2ccc(C)cc21	-2	2	-2	-2	-1
C/C(=N/NC(=O)CCCOc1ccc(Cl)cc1Cl)c1ccc(C)o1	-1	0	-1	1.1*	-3
Cc1ccc(S(=O)(=O)NNC(=O)Nc2ccc(Cl)cc2)cc1	0	1	-2	-1	8.8*
CCCOc1ccc(-c2cn3ccccc3n2)cc1[N+](=O)[O-]	2	12*	0	-1	6
Fc1ccc(CN2CCN(c3ncc(Cc4ccccc4)cn3)CC2)c(Cl)c1	-5	-6	-4	-2	-8
COC(=O)C1=C(C)N(Cc2ccccc2C(F)(F)F)C(=NCc2cc(OC)c(OC)c(OC)c2)NC1c1ccc(Cl)cc1 (stereo not drawn)	-1	3	-2	1	-3
NC(=O)c1sc(=S)n(-c2ccc(Br)cc2)c1N	-1	1	6.5*	0	1
O=C(O)CSc1nnc(NC(=O)c2ccc3c(c2)OCO3)s1	0	-1	0	-2	-1
COc1ccc(-c2nn(-c3ccccc3)cc2/C=N/NC(=O)c2ccc(Br)o2)cc1	0	1	-1	-2	2
CC(C)c1c(O)cc(-c2ccncc2)n(-c2ccc(Cl)cc2)c1=O	1	2	-2	-1	14*
Cc1nc2c([nH]c3ccccc32)c(=O)n1N	0	2	3	1.2*	-1
O=C(Cc1ccccc1F)Nc1ccc(S(=O)(=O)N2CCCCC2)cc1	-1	0	-1	-1	-2
Cc1ccsc1/C=N\NC(=O)c1n[nH]c2c1CCC2	1	10	6.0*	1.0*	5
CSc1ccc(/C=N/NC(=O)c2ccc(O)cc2)cc1	2	12*	3	-1	3
Cc1nc(-[n+]2nc(-c3ccncc3)nn2-c2ccccc2)sc1C	-3	-3	-3	-1	-2
CC(=O)N1C[C@H]2CON(C)[C@H]2C[C@H]1c1ccccc1Br	-1	-1	-2	1.1*	-2
SMILES	DAX1 StAR inh	hgDAF-12 ag	hcDAF12 agonist	ssDAF-12 act	SMARCA2 activ
O=C(c1ccc(-c2ccccc2Cl)o1)N1CCCC(C(F)(F)F)C1 (stereo not drawn)	3	3	0	-1	5
CC1(c2nnnn2-c2ccc3c(c2)OCCO3)CCC(=O)N1C1CC1 (stereo not drawn)	-2	1	-2	-1	-3
Cc1cccc(C(=O)Nc2ccccc2SCC(=O)Nc2ccc(C)c(Cl)c2)c1	0	5	6.5*	0	2
CC(/C=N/NC(=O)c1cccc(F)c1)=C\c1ccccc1	3	12*	4	0	2
CC(C)C[C@@H]1COc2cc(Br)ccc2S(=O)(=O)N1Cc1cn(CC2CCCCC2)nn1	-1	-1	-1	-1	-5
CCOC(=O)CNC(=O)c1ccc(OCC(F)(F)F)cc1	2	13*	1	0	2
Clc1ccc(-c2nc3cc(CN4CCCCC4)ccc3o2)cc1	1	11*	3	0	6
O=S(=O)(Nc1nc2ccccc2nc1N1CCc2ccccc2C1)c1ccc(Br)cc1	5.8*	16*	22*	2.4*	7
CCOC(=O)N1CCC(=NNc2nc3ccccc3s2)CC1	1	10	5.8*	0	5
O=C(Nc1nc2ccccc2s1)c1ccc2sc([C@H]3C[C@H](O)[C@@H](CO)O3)nc2c1	0	11*	0	-1	4
Nc1ccc2c(c1)C/C(=C/c1ccco1)C2=O	1	2	5	0	2
C=CCCC1CN(Cc2ccc(OC)cc2)S(=O)(=O)c2c(F)cccc2O1 (stereo not drawn)	3	6	0	-1	-1
COC(=O)C1=C(NC(C)=O)CCS1	0	-2	0	-2	-2
COc1ccc2nc(NC(=O)CSc3nc(C)cc(C)n3)sc2c1	-2	-2	-2	-1	-1
C[C@@H]1CN([C@H](C)CO)C(=O)CCCn2nncc2CO[C@@H]1CN(C)C(=O)C1CCCCC1	1	1	0	-1	-5
c1ccc(Cn2ccc(-c3cnc(-c4ccccc4)s3)n2)cc1	2	12*	3	0	5
COc1ccc2nc(C)cc(Nc3ccc(N4CCOCC4)cc3)c2c1	0	2	1	-1	0
Cc1nc(NC(=O)c2ccc(Br)o2)sc1C	2	10	2	0	0
COC1=C[C@H](C(=O)NCc2ccc(Cl)cc2)C(C)C(c2ccccc2)CC1=O (stereo partly drawn)	-1	5	-1	-1	2
CCc1nc2ccc(C(=O)Nc3ccc(Cl)c(Cl)c3)cn2c1N(C)Cc1ccc(OC)cc1	0	12*	1	0	1
CCCCc1ccc2nc(NC(=O)c3ccc(Br)o3)sc2c1	/	11*	1	-1	/
O=C(Nc1ccc(N2CCCC2=O)cc1)c1cccc(F)c1	1	11*	0	-1	5
Cc1ccsc1C(=O)OCc1nnc(-c2ccccc2)o1	4.0*	2	1	-1	3
CCCCNc1cccc2c1S(=O)(=O)N[C@@H](Cc1ccccc1)CO2	-1	0	-2	-1	-2
CCOC(=O)N/N=C/c1c(C)nn(-c2ccccc2Cl)c1Cl	1	11*	4	-1	5
COc1ccc(CSc2nnc(SCC(=O)Nc3ccc4c(c3)OCO4)s2)cc1	0	3	-1	-1	-9
N#Cc1ccc(-c2nc3c4ccccc4ccn3c2Cc2cccc(Cl)c2)cc1	0	11*	3	-1	-4
C#CCSc1nnc(-c2ccc(C)cc2)o1	2	11*	3	1	4
